# Laboratory results published in PubChem BioAssay AID602409 (Sanford-Burnham Center for Chemical Genomics, 2012).
# The other results are listed elsewhere or left out. The source made the active and inactive calls.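 Rule for the calls: active = mean inhibition over four retests above 40%; inactive = the rest.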
# Biological target: C-X-C chemokine receptor type 6 (Homo sapiens) (UniProt O00574)
# Experiment: CXCR6 receptor antagonists, confirmation, cell-based, single concentration, beta-arrestin, luminescence (AID 602409);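 note: receptor stimulated with 10 nM CXCL16 agonist; beta-galactosidase fragment complementation upon beta-arrestin recruitment to receptor; plate controls were CXCL16 plus DMSO for no effect and DMSO without CXCL16 for full effect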
# Conditions: CHO-K1 CXCR6 PathHunter beta-arrestin, at 20 µM, active compounds read high
# C-X-C chemokine receptor type 6 (Homo sapiens), sequence (O00574 whole entry, looked up, the tested form may be a part): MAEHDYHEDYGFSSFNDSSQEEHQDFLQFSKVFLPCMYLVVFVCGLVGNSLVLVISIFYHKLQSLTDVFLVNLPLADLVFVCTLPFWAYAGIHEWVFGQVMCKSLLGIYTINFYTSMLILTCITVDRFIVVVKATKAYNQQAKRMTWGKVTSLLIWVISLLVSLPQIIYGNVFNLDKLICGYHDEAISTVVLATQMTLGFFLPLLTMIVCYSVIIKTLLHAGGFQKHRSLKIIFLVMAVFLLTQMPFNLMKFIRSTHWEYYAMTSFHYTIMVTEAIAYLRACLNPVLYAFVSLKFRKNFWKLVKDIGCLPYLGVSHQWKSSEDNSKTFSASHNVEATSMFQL
compound,measurement,value
CC(=O)OC1C2(CC3N4C(=O)C5(CO)SSC4(CC31O)C(=O)N5C)OC(C)C(C)(C)C2=O (stereo unspecified),inhibition,68.1% (active)
